Data taken from PubChem BioAssay (NCI).
Where “and” joins values, the source holds several entries; their conditions need not be identical. Equal entries are not always repeated. This is part of a sample that, as a whole, favours compounds with a hit. Of some 83,000 tested, about 20% had one in any assay.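 Testing used 96-well plates and a 48-hour single-concentration exposure. Example: -40 means 40% of the starting cells died.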 Calls of active or inactive are those of the source. The calls were made as follows: active = growth percent below 10; inactive = the rest.

Test system: NCI-H522 lung
Test: NCI-60 one-dose screen, 48 h (100 = growth as untreated, 0 = no growth, -100 = all killed)
Conditions: 10 µM unless noted

Structure (SMILES)	growth
CCCCNC(=O)c1ccccc1C	93.2% (inactive)
CC1(C)CC(=O)NC1=O	96.8% (inactive)
COc1ccc(C(=O)C(O)c2ccc(OC)cc2)cc1 (stereo not drawn)	102% (inactive)
COc1ccc2nccc(Cl)c2c1	90.7% (inactive)
O=C(c1ccccc1)C1(Br)CCCCC1	95.6% (inactive)
CN(C=O)c1ccccc1	92.9% (inactive)
CCOCCC(=O)O	102% (inactive)
Cc1cc2ccccc2c2cc3ccccc3cc12	81% (inactive)
CS(=O)(=O)OCC1NC(=O)C(COS(C)(=O)=O)NC1=O (stereo not drawn)	51.3% (inactive) and 50.6% (inactive)
Clc1ccc(/C=C/c2ccc3ccccc3n2)cc1	-38.8% (active) and 79.1% (inactive) and 76.8% (inactive)
CCOC(=O)C1=CC(=O)CC(C)(C)O1	79.7% (inactive) and 96.2% (inactive)
CC(=O)Oc1cc(C)c(OC(C)=O)c(C)c1C	103% (inactive)
COc1ccc(/C=N/Nc2nc3ccccc3s2)cc1	89% (inactive)
CC1CCC(=O)N1c1ccc(N)cc1 (stereo not drawn)	85.2% (inactive)
Cc1ccc(N)cc1S(=O)(=O)O	127% (inactive)
CCOC(C)=N	87.3% (inactive)
O=C(c1ccc(Cl)cc1)C1C(c2ccccc2)C1[N+](=O)[O-] (stereo not drawn)	101% (inactive)
CC(CN(C)C)CN1c2ccccc2Sc2ccccc21 (stereo not drawn)	81.1% (inactive) and 116% (inactive) and 87.2% (inactive)
CCCC(=O)OCC(COC(=O)CCC)OC(=O)CCC	99.1% (inactive)
COc1ccccc1OCC(O)CO (stereo not drawn)	98.6% (inactive) and 106% (inactive)

Structure (SMILES)	growth
CC1(C)OC(=O)C(=Cc2ccc(C#N)cc2)C(=O)O1	79% (inactive) and 103% (inactive)
CCC(=O)Oc1ccc(OCc2ccccc2)cc1	88.3% (inactive) and 77% (inactive)
O=C(c1ccncc1)c1c(Cc2ccccc2)ccc2ccccc12	27.8% (inactive)
CCCC(=O)Oc1ccc2ccccc2c1	96.8% (inactive)
CCOC(=O)C1=C(C)NC(C)=C(C(=O)OCC)C1	104% (inactive) and 106% (inactive)
C/C(CC(C)C)=N/NC(N)=S	95.2% (inactive)
OCc1cccc(F)c1	67.8% (inactive)
Cc1cc(=NO)cc(C)n1O	120% (inactive)
OCc1ccccc1F	71.1% (inactive)
COc1cc(Cl)ccc1C	57% (inactive)
COC(=O)c1nc(=S)[nH]c(C(=O)OC)c1C(=O)c1ccc(OC)cc1	101% (inactive)
CCN(CC)C(=S)SCCO	95.5% (inactive)
OCCSc1ccc(Cl)cc1	101% (inactive) and 76.5% (inactive)
Nc1nc(-c2ccccn2)cc(-c2cc(-c3ccccn3)nc(N)n2)n1	107% (inactive)
COc1cc(C2c3cc4c(cc3C(OC(=O)C[n+]3ccccc3)C3COC(=O)C23)OCO4)cc(OC)c1OC (stereo not drawn)	-23.4% (active)
CSc1nc(N)c(N)c(N)n1	70.1% (inactive)
C/C=C(/C(=O)NC(N)=O)C(C)C	108% (inactive)
CC(O)CCNC(c1ccccc1)C(O)c1ccccc1 (stereo not drawn)	89.8% (inactive)
Cc1c(Cl)c(C)c(Cc2c(C)c(Cl)c(C)c(Cl)c2O)c(O)c1Cl	7.1% (active)

Test system: A549/ATCC NSCLC
Test: as above
Conditions: 10 µM unless noted

Structure (SMILES)	growth
CCCCNC(=O)c1ccccc1C	100% (inactive)
CC1(C)CC(=O)NC1=O	99.3% (inactive)
COc1ccc(C(=O)C(O)c2ccc(OC)cc2)cc1 (stereo not drawn)	109% (inactive) and 103% (inactive)
COc1ccc2nccc(Cl)c2c1	91.9% (inactive)
O=C(c1ccccc1)C1(Br)CCCCC1	96.8% (inactive)
CN(C=O)c1ccccc1	105% (inactive)
CCOCCC(=O)O	115% (inactive)
Cc1cc2ccccc2c2cc3ccccc3cc12	92.7% (inactive)
CS(=O)(=O)OCC1NC(=O)C(COS(C)(=O)=O)NC1=O (stereo not drawn)	78.3% (inactive) and 96.4% (inactive)
Clc1ccc(/C=C/c2ccc3ccccc3n2)cc1	25.9% (inactive) and 92.3% (inactive) and 96.6% (inactive)
CCOC(=O)C1=CC(=O)CC(C)(C)O1	119% (inactive) and 81.9% (inactive)
CC(=O)Oc1cc(C)c(OC(C)=O)c(C)c1C	107% (inactive)
COc1ccc(/C=N/Nc2nc3ccccc3s2)cc1	93.9% (inactive)
CC1CCC(=O)N1c1ccc(N)cc1 (stereo not drawn)	89.1% (inactive)
Cc1ccc(N)cc1S(=O)(=O)O	108% (inactive) and 102% (inactive)
CCOC(C)=N	101% (inactive)
O=C(c1ccc(Cl)cc1)C1C(c2ccccc2)C1[N+](=O)[O-] (stereo not drawn)	98.6% (inactive)
CC(CN(C)C)CN1c2ccccc2Sc2ccccc21 (stereo not drawn)	91.8% (inactive) and 103% (inactive) and 91.5% (inactive)
CCCC(=O)OCC(COC(=O)CCC)OC(=O)CCC	94.9% (inactive)
COc1ccccc1OCC(O)CO (stereo not drawn)	96.6% (inactive)

Structure (SMILES)	growth
CC1(C)OC(=O)C(=Cc2ccc(C#N)cc2)C(=O)O1	77.4% (inactive)
CCC(=O)Oc1ccc(OCc2ccccc2)cc1	99.7% (inactive) and 102% (inactive)
O=C(c1ccncc1)c1c(Cc2ccccc2)ccc2ccccc12	72.2% (inactive)
CCCC(=O)Oc1ccc2ccccc2c1	97.3% (inactive)
CCOC(=O)C1=C(C)NC(C)=C(C(=O)OCC)C1	104% (inactive) and 99% (inactive)
C/C(CC(C)C)=N/NC(N)=S	83.6% (inactive)
OCc1cccc(F)c1	99.3% (inactive)
Cc1cc(=NO)cc(C)n1O	113% (inactive)
OCc1ccccc1F	93.4% (inactive)
COc1cc(Cl)ccc1C	84.5% (inactive)
COC(=O)c1nc(=S)[nH]c(C(=O)OC)c1C(=O)c1ccc(OC)cc1	118% (inactive)
CCN(CC)C(=S)SCCO	99.3% (inactive)
OCCSc1ccc(Cl)cc1	104% (inactive) and 97% (inactive)
Nc1nc(-c2ccccn2)cc(-c2cc(-c3ccccn3)nc(N)n2)n1	117% (inactive)
COc1cc(C2c3cc4c(cc3C(OC(=O)C[n+]3ccccc3)C3COC(=O)C23)OCO4)cc(OC)c1OC (stereo not drawn)	7.1% (active)
CSc1nc(N)c(N)c(N)n1	95.1% (inactive)
C/C=C(/C(=O)NC(N)=O)C(C)C	97.7% (inactive)
CC(O)CCNC(c1ccccc1)C(O)c1ccccc1 (stereo not drawn)	117% (inactive)
Cc1c(Cl)c(C)c(Cc2c(C)c(Cl)c(C)c(Cl)c2O)c(O)c1Cl	14.4% (inactive)
